Screens (PubChem BioAssay)
PAFAH1B3 FP inh = PAFAH1B3 enzyme inhibitors, primary screen, biochemical, fluorescence polarization, human; Platelet-activating factor acetylhydrolase IB subunit alpha1 (Homo sapiens), Q15102; recombinant PAFAH1B3, FP-rhodamine probe; inhibition, % at 3.39 µM; actives 0.28% (n = 340,000);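 active means inhibition above the screen-wide average of all tested compounds plus 3 SD, cut at about 25% in these data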;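 further: 0% = enzyme with DMSO only and 100% = wells lacking PAFAH1B3 protein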
PME-1 inh = PME-1 inhibitors via competitive probe labeling, primary screen, biochemical, fluorescence polarization, FP-Rh probe, HTS | Protein phosphatase methylesterase 1 (Homo sapiens), Q9Y570 | recombinant PME-1 | actives 0.53% (n = 320,000) | AID 2130, 2009 | inhibition, % at 5.9 µM;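 active means inhibition above the campaign mean of all compounds plus 3 SD, cut at about 26% in these data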;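 further: competitive labeling of PME-1 active site by serine hydrolase directed probe; 0% = PME-1 with DMSO and 100% = wells lacking PME-1 enzyme; inhibitors block probe labeling so polarization falls and inhibition rises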
Target sequence (Q9Y570 whole entry, looked up): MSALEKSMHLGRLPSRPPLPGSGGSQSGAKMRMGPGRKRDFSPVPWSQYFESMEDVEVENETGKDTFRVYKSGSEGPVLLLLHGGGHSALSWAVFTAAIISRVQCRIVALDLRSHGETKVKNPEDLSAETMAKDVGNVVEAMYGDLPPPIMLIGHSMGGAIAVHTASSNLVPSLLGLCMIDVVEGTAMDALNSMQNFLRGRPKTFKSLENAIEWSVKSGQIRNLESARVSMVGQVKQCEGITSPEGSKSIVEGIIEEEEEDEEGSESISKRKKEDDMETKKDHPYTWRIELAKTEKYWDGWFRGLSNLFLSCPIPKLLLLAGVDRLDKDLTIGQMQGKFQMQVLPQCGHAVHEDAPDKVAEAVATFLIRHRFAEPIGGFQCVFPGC
Fam108B inh = mouse Fam108B serine hydrolase inhibitors, primary screen, counter-screen for RBBP9 inhibitor project, biochemical, fluorescence polarization; recombinant Fam108B, FP-Rh probe fluorescence polarization; inhibition, % at 9.51 µM; actives 0.33% (n = 300,000); AID 1947, 2009;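 active means inhibition above the screen mean inhibition plus 3 SD, computed separately per campaign, cut at about 18% in these data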;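 further: inhibitors lower polarization as less probe binds the enzyme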
PAFAH1B2 inh = PAFAH1B2 enzyme inhibitors, primary screen, biochemical, fluorescence polarization, human. Platelet-activating factor acetylhydrolase IB subunit alpha2 (Homo sapiens), P68402. recombinant PAFAH1B2, FP-rhodamine activity probe. inhibition, % at 3.39 µM. actives 1.2% (n = 340,000). AID 492953, 2010;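 active means inhibition above the mean of all tested compounds plus 3 SD, cut at about 24% in these data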;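 further: 0% = enzyme with DMSO and 100% = wells lacking PAFAH1B2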
Target sequence (P68402 whole entry, looked up): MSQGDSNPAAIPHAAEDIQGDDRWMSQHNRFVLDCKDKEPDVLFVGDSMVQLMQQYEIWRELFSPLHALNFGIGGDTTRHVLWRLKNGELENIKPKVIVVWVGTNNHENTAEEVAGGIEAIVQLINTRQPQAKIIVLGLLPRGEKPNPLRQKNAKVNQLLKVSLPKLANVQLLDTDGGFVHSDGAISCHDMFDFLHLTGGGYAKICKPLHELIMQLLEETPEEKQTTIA
PAFAH2 inh = PAFAH2 enzyme inhibitors, primary screen, biochemical, fluorescence polarization, human; Platelet-activating factor acetylhydrolase 2, cytoplasmic (Homo sapiens), Q99487; recombinant PAFAH2, FP-rhodamine activity probe; inhibition, % at 3.39 µM; actives 0.99% (n = 340,000); AID 492956, 2010;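 active means inhibition above the mean over all tested compounds plus 3 SD, cut at about 30% in these data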;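 further: inhibitors block probe labeling of enzyme so polarization drops; 0% = enzyme with DMSO and 100% = wells lacking PAFAH2 protein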
pPAFAH FP inh = pPAFAH enzyme inhibitors, primary screen, biochemical, fluorescence polarization, human. Platelet-activating factor acetylhydrolase (Homo sapiens), Q13093. recombinant pPAFAH, FP-rhodamine probe fluorescence polarization. inhibition, % at 3.39 µM. actives 1.5% (n = 330,000). AID 463082, 2010;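 active means inhibition above the mean inhibition across the screen plus 3 SD, cut at about 25% in these data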;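 further: inhibitors block binding of the rhodamine activity-based probe so polarization drops; 0% = enzyme with DMSO and 100% = wells lacking pPAFAH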
The depositor's hits bear a star; nt = not tested or not shown. Only some compounds are listed: those with a hit (about 2.8% of all), similar ones and a draw of the others.

SMILES	PAFAH1B3 FP inh	PME-1 inh	Fam108B inh	PAFAH1B2 inh	PAFAH2 inh	pPAFAH FP inh
N#Cc1c(SCC(=O)Nc2ccc(C(F)(F)F)cc2)sc2c(O)cc(=O)[nH]c12	9	-10	0	10	-8	25*
CCOC(=O)N1CCC(NC(=O)CC2C(=O)NCCN2Cc2cccc(F)c2F)CC1 (stereo not drawn)	7	2	-5	3	-4	7
O=C(Nc1cccc(S(=O)(=O)N2CCOCC2)c1)C1=NN(c2ccccc2)C(=O)CC1	-1	-11	-4	4	5	1
CC(C)(C)c1ccc(OCC(=O)NNC(=S)NC(=O)c2ccco2)c(Br)c1	2	7	4	18	-11	4
Cc1ccc(NS(=O)(=O)c2ccc(CCC(=O)O)cc2)cc1	2	1	6	12	10	34*
O=S(=O)(Nc1ccccc1)c1ccc(F)cc1	12	2	1	2	1	13
COc1cccc(C(=O)OCC(=O)Nc2sc3c(c2C(N)=O)CCC3)c1O	5	-2	nt	4	19	28*
N#C/C(=C\c1ccc(O)c([N+](=O)[O-])c1)c1nc2ccccc2s1	31*	nt	nt	30*	44*	nt
O=S(=O)(c1cccs1)N1CN(Cc2ccc(Cl)cc2)c2nc3ccccc3nc21	8	5	-2	9	3	1
CCOc1ccc(NC(=O)c2nn(-c3ccc(OC)cc3OC)c(=O)c3ccccc23)cc1	nt	-7	-2	nt	nt	1
CC(C)c1c(C(=O)N/N=C/c2ccc3c(c2)OCO3)nnn1-c1nonc1N	7	-1	2	2	1	3
CC(NC(=O)CN(C)S(=O)(=O)c1cccc2nsnc12)c1ccccc1 (stereo not drawn)	3	5	5	31*	1	2
COc1ccc(OC)c(S(=O)(=O)NC(C)CCc2ccccc2)c1 (stereo not drawn)	2	1	-5	17	2	6
Cc1ccc(S(=O)(=O)Nc2ccccc2-c2ccccc2NS(=O)(=O)c2ccc(C)cc2)cc1	-6	5	4	59*	10	25*
CCOc1ccc(S(=O)(=O)N2CCN(C(=O)c3ccccc3Cc3ccccc3)CC2)cc1	4	6	-3	4	14	1
COc1ccc(S(=O)(=O)Nc2ccccc2OC)cc1N=Nc1c(O)[nH]c(=S)[nH]c1=O	6	nt	nt	7	15	26*
CCOc1ncccc1C(=O)OCC(=O)Nc1ccc(-c2nc3ccc(C)cc3s2)cc1	-3	-5	-8	0	18	25*
Cc1cc(C)c(NC(=O)CN(C)C(=O)C2CC(=O)N(c3cccc4ccccc34)C2)c(C)c1 (stereo not drawn)	1	-3	nt	1	-13	2
COc1ccc(S(=O)(=O)N2CCCCCC2)cc1NC(=O)Cc1n[nH]c(=O)c2ccccc12	-2	nt	nt	4	6	nt
CC(=O)c1c(N2CCOCC2)nc2ccc(Br)cc2c1-c1ccccc1	nt	0	-4	nt	nt	3
O=C(c1c(Cl)cccc1Cl)N1CCN(c2ncccn2)CC1	2	0	-1	8	-3	0
Cc1nc2cc(Cl)ccc2n1-c1ccccc1	1	5	2	6	5	25*
Cc1ccc(-c2c(C(=O)N/N=C/c3c[nH]c4ccccc34)nnn2-c2nonc2N)cc1	0	27*	8	2	1	9
COc1ccc(OC)c2c1cc(C(=O)N[C@@H](Cc1ccccc1)C(=O)O)n2C	6	nt	nt	-3	6	nt
Cc1c(C(=O)N2CCCCC2)c(S(=O)(=O)N2CCN(c3ccc(F)cc3)CC2)c(C)n1C	5	-7	4	1	0	6
SMILES	PAFAH1B3 FP inh	PME-1 inh	Fam108B inh	PAFAH1B2 inh	PAFAH2 inh	pPAFAH FP inh
O=C(COc1cccnc1[N+](=O)[O-])c1ccc(Cl)s1	9	6	5	4	18	31*
CCc1nc(Nc2cccc(O)c2)c2oc3ccccc3c2n1	5	nt	nt	1	-2	nt
COC(=O)c1ccc(C)c(NC(=O)CCNC(=O)c2ccc([N+](=O)[O-])cc2)c1	-3	8	5	3	-5	29*
CCN(C(=O)CSc1ncccc1C(=O)O)C1CCCCC1	6	-2	-4	29*	-5	-7
CC(=O)Nc1cc(Cl)c(N=Cc2ccc(O)cc2O)cc1Cl	5	-2	9	1	-11	41*
Clc1ccc(OCCSCc2nc3ccccc3[nH]2)cc1	1	5	-3	31*	0	7
O=C(NCCc1ccccc1)C1CCCN1C(=O)Nc1ccccc1 (stereo not drawn)	6	7	3	-3	-8	-2
CC(C)(C)c1ccc(NC(=O)COC(=O)c2ccc3ncsc3c2)cc1	-4	-16	nt	1	23	-2
O=C(COC(=O)CCc1ccccc1)NNC(=O)c1ccccc1	3	nt	nt	2	0	12
N#Cc1ccc(COC(=O)c2cnc(Cl)c(Cl)c2)cc1	-4	4	-2	4	-9	1
CCOC(=O)c1ccc(N2CCN(c3ccccc3F)CC2)c(NC(=O)Nc2ccccc2)c1	-43	-17	-1	-21	-36	-4
O=C(NNC(=O)C12CC3CC(CC(C3)C1)C2)c1ccncc1	9	3	0	9	-11	0
COC(=O)c1sccc1NC(=O)CSc1ccc(Cl)cc1	-12	1	-5	29*	-6	8
CC(=O)Oc1ccc2nc(/C=C/c3ccc(C=O)cc3)oc(=O)c2c1	16	1	2	7	3	-3
O=C(/C=C/c1ccc(O)c(O)c1)OCCc1ccccc1	11	14	1	34*	-4	11
Cc1nc2sc3c(c2c(=O)o1)CC(C)(C)OC3	2	-2	1	-1	4	1
O=C(COC(=O)CCc1nc2ccccc2s1)Nc1ncc(Cl)cc1Cl	7	3	5	8	10	17
CC/C(=N/NC(=O)c1ccc(Br)cc1)c1ccc(OCCN2CCOCC2)cc1	7	4	1	5	3	1
O=S(=O)(Nc1ccccc1-c1ccccc1)c1ccccc1	7	nt	nt	26*	6	nt
CC(C)c1ccc2[nH]c(O)c(N=NC(=O)c3ccc(CSc4nncn4C)cc3)c2c1	4	30*	-4	3	-6	4
Cn1ccnc1C(=O)c1cccc(Br)c1	2	-4	4	1	-1	0
